Assay results reported in PubChem BioAssay AID651642 (Sanford-Burnham Center for Chemical Genomics, 2012).
Activity calls are given as the source filed them.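 Rule for the calls: active = average half-effect concentration of 10 µM or less in every one of the four cell panels; inactive = the rest.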

Tested on: HL-1
Experiment: protection of cardiomyocytes from stress damage, SAR follow-up, cell-based, panel, H9c2 and HL-1, H2O2, 2-deoxyglucose, ATP luminescence (AID 651642)
Details: H9c2/HL-1 cardiomyocyte 2-deoxyglucose damage, mean of runs, with 2-deoxyglucose

| SMILES | outcome |
| --- | --- |
| COc1ccc2c(c1OC)C(=O)N1c3ccccc3C(=O)N(Cc3ccncc3)C21 (centres undefined) | inactive |
| COc1cc(-c2cc(C(=O)Nc3cccc(C(C)=O)c3)c3cc(F)ccc3n2)cc(OC)c1OC | inactive |
| COc1cc(-c2cc(C(=O)Nc3cccc(C(C)=O)c3)c3ccc(Cl)cc3n2)cc(OC)c1OC | inactive |
| COc1cccc(CNC(=O)CNC(=O)c2cc(-c3cc(OC)c(OC)c(OC)c3)nc3ccccc23)c1 | inactive |
| COc1cc(-c2cc(C(=O)Nc3cccc(C(C)=O)c3)c3cc(C)ccc3n2)cc(OC)c1OC | inactive |
| COc1cc(-c2cc(C(=O)NCC(=O)Nc3cccc(C(C)=O)c3)c3cc(Br)ccc3n2)cc(OC)c1OC | active |
| COc1cc(-c2cc(C(=O)Nc3cccc(-c4nn[nH]n4)c3)c3ccccc3n2)cc(OC)c1OC | inactive |
| COc1cc(-c2cc(C(=O)Nc3cccc(C(C)=O)c3)c3ccccc3n2)cc(OC)c1OC | active |
| COc1cc(-c2cc(C(=O)NCC(=O)Nc3cccc(C(C)=O)c3)c3cc(F)ccc3n2)cc(OC)c1OC | active |
| COc1ccc2c(c1OC)C(=O)N1c3ccccc3C(=O)N(Cc3cccc(Cl)c3Cl)C21 (centres undefined) | active |
| COc1ccc2c(c1OC)C(=O)N1c3ccccc3C(=O)N(Cc3ccccc3Cl)C21 (centres undefined) | active |
| COc1ccc2nc(-c3cc(OC)c(OC)c(OC)c3)cc(C(=O)Nc3cccc(C(C)=O)c3)c2c1 | inactive |
| CCOC(=O)c1cccc(NC(=O)c2cc(-c3cc(OC)c(OC)c(OC)c3)nc3ccc(C)cc23)c1 | inactive |
| CCOC(=O)c1ccc(NC(=O)c2cc(-c3cc(OC)c(OC)c(OC)c3)nc3ccccc23)cc1 | inactive |
